Data taken from PubChem BioAssay (EPA / NIEHS).
Active and inactive are the calls of the source. The calls were made as follows: active = hit-call score of the fitted dose curve at least 0.9, where 1 is the maximum; inactive = score below 0.9.

Assay: ATG_NFI_CIS: Attagene CIS-FACTORIAL HepG2 Assay for human Nuclear Factor I (NFI) (AID 2282989)
Conditions: HepG2 cis-regulatory reporter, NFI response element transcription; actives raise or lower the signal
Method: ATG_CIS is a cell-based, multiplexed-readout assay that uses HepG2, a human liver cell line, with measurements taken at 24 hours after chemical dosing in a 24-well plate.ATG_NFI_CIS is one of 52 assay component(s) measured or calculated from the ATG_CIS assay. It is designed to make measurements of mRNA induction, a form of inducible reporter, as detected with fluorescence intensity signals by Reverse transcription polymerase chain reaction (RT-PCR) and Capillary electrophoresis technology.Data from the assay component ATG_NFI_CIS was analyzed into 1 assay endpoint. This assay endpoint, ATG_NFI_CIS, was analyzed with bidirectional fitting relative to DMSO as the negative control and baseline of activity. Using a type of inducible reporter, measures of mRNA for gain or loss-of-signal activity can be used to understand the reporter gene at the transcription factor-level as they relate to the gene NFIA. Furthermore, this assay endpoint can be referred to as a primary readout, because this assay has produced multiple assay endpoints where this one serves a reporter gene function. To generalize the intended target to other relatable targets, this assay endpoint is annotated to the dna binding intended target family, where the subfamily is nuclear factor I.
Human liver HepG2 cells are transiently transfected with multiple reporter transcription units (MRTUs) in 6-well plates using FuGene 6 reagent (Roche; 3 ml FuGene/1 mg DNA). The MRTU constructs are regulated by a cis-regulating element (promoter). […] A major difference between the CIS and TRANS system is that in CIS activities of endogenous TFs are measured, whereas the TRANS assay evaluates changes in activities of exogenous, chimeric NR-Gal4 proteins. […] At the end of 24 hour incubation, total RNA was isolated using TriZol reagent (Invitrogen). The isolated RNA is then reverse-transcribed using oligo(dT) primer and Mo-MLV reverse transcriptase (Invitrogen) with DNAse I (Ambion) treatment for 30 min. The one-tenth of the produced cDNA was amplified by PCR using Taq DNA polymerase (Invitrogen) and two reporter sequence-specific primers. The PCR products were fluorescently labeled by primer extension with 6-arboxyfluorescein (6-FAM) 5'-labeled reporter sequence-specific primer (2 min at 95 C, 20 s at 68 C and 10 min at 72 C) and these products were digested with 5U of HpaI (New England Biolabs) for 2h at 37 C. The fragments were purified using Qiaquick PCR columns (Qiagen), analyzed on an ABI 3130xL genetic analyzer (Applied Biosystems) with peak positions identified by using a set of X-rhodamine (ROX)-labeled MapMarker1000 molecular weight standards (BioVentures). The raw capillary electrophoresis data was processed using Attagraph software (Attagene).

SMILES | outcome
C1=CCCC1 | inactive
CC(C)(C)C(=O)CCc1ccc(Cl)cc1 | inactive
CO[Si](OC)(OC)c1ccccc1 | inactive
CC/C=C\CCOC(=O)CCCCC | inactive
CC1OC1C1CCC2(C)OC2C1 (stereo not given) | inactive
C=CC(=O)OCCC(=O)O | inactive
CCO[Si](CCCN=C=O)(OCC)OCC | inactive
O=c1[nH]c(=O)c2[nH]c(=O)[nH]c2[nH]1 | inactive
CCCCCCCC[N+](C)(CCCCCCCC)CCCCCCCC | inactive
COC(=O)/C=C/C(C)=C\C=C\C(C)=C\C=C\C=C(C)\C=C\C=C(C)\C=C\C(=O)O | inactive
C1CN(SSN2CCOCC2)CCO1 | inactive
O=C1Nc2ccccc2C1(c1ccc(O)cc1)c1ccc(O)cc1 | inactive
CC1=CC[C@H]2C[C@@H]1C2(C)C | inactive
CCCCCCCCCCCCCOP(=O)(O)O | inactive
Nc1ccc(N=Nc2ccccc2)c(N)n1 | inactive
CCCCCCOc1cc(C)c(O)c(C)c1C | inactive
O=Nc1ccc(O)cc1 | inactive
CCCCCCCOC(=O)CCC | inactive
Cc1ccc(OC(=O)CC(C)C)cc1 | inactive
COc1ccc(C(Cl)=C(c2ccc(OC)cc2)c2ccc(OC)cc2)cc1 | inactive

SMILES | outcome
NC(=O)OCC(COC(N)=O)c1ccccc1 | inactive
CCCCC/C=C\CCC=O | inactive
CC(C)c1ccc(C#N)cc1 | inactive
COC(=O)c1cc(Cl)ccc1[N+](=O)[O-] | inactive
O=c1cc[nH]c(=S)[nH]1 | inactive
CCCCCCCCCCC=CC#N | inactive
COC(=O)c1ccc2cc(C(=O)OC)ccc2c1 | inactive
[Cl][Bi]([Cl])([c]1ccccc1)([c]1ccccc1)[c]1ccccc1 | inactive
CC(C)c1ccc(C=O)cc1 | inactive
Cc1cccc(N)n1 | inactive
CCOC(=O)CC(C(C)=O)C(C)=O | inactive
O=CN1CCCCC1 | inactive
C#CC1(O)CC[C@H]2[C@@H]3CCC4=CCCC[C@@H]4[C@H]3CC[C@@]21C (stereo not given in full) | inactive
CC1(C)S[C@@H]2[C@H](NC(=O)COc3ccccc3)C(=O)N2[C@H]1C(=O)O | inactive
CCCCCCCCCCOS(=O)(=O)O | inactive
FC(F)(F)C(=NOCC1OCCO1)c1ccc(Cl)cc1 | inactive
CCc1ccc2c(c1)C(=O)c1ccccc1C2=O | inactive
c1ccc2c(c1)ccc1ncccc12 | inactive
C/C=C\C/C=C/CCCCCCCCOC(C)=O | inactive
CCC(Cc1ccccc1)(C(=O)c1ccc(N2CCOCC2)cc1)N(C)C (stereo not given) | inactive
